Source: the supplement of paper PMC11732987, “Enantioselective OTUD7B fragment discovery through chemoproteomics screening and high-throughput optimisation” (Communications Chemistry, 2025)

Tests used:
Assay in all cases: log2 ratio of Biotin-Ahx-Ub-VS probe labelling (fragment/DMSO); higher = less target engagement (more negative = stronger competition), active = hit call of the paper (q ≤ 0.05, log2 ratio ≤ -1)
Details in all cases: compound concentration: 200 uM; treatment time: 3 h
USP19 = target: T1, USP19 (UniProt O94966)
T1 sequence (whole entry): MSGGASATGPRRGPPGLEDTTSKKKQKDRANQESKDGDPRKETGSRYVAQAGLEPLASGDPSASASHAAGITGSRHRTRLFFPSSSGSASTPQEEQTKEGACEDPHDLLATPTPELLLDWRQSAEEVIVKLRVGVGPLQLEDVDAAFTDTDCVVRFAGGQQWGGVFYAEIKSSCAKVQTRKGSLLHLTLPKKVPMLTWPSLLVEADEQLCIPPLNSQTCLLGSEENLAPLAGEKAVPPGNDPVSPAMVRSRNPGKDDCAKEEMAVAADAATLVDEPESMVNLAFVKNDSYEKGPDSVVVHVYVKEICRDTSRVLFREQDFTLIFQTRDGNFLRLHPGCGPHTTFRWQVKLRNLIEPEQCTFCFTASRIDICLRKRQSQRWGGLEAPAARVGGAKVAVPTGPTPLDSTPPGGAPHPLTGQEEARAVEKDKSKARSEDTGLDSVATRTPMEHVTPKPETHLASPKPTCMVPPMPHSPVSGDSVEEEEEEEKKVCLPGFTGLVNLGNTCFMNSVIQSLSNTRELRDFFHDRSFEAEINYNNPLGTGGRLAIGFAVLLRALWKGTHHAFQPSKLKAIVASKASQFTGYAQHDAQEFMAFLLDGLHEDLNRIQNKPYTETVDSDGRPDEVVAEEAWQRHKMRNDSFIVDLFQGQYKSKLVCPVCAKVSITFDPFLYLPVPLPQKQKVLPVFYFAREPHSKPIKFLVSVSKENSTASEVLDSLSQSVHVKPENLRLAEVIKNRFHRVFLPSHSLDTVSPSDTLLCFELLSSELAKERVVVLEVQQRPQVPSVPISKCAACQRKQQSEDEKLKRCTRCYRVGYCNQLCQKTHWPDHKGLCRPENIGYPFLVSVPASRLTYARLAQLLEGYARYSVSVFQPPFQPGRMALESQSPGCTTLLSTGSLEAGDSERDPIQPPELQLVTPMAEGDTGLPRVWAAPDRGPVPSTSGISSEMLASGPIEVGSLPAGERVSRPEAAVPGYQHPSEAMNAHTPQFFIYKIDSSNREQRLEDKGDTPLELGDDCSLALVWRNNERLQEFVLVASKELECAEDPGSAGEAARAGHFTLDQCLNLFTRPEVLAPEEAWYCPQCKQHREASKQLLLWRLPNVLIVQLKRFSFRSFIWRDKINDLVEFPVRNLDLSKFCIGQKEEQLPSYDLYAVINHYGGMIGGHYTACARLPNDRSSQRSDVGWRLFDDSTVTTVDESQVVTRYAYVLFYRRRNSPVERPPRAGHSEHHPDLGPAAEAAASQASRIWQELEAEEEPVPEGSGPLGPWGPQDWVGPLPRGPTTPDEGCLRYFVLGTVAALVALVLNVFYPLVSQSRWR
Procedure, shortened: (§1)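 The table lists average log2 ratios of fragment over vehicle, from an unpaired t-test on global-median-normalised Spectronaut label-free quantities. Proteins with ≥2 unique peptides were used. Samples were HEK293T lysate (495 µg) treated in triplicate with fragment at 200 µM or vehicle for 3 h, then with Biotin-Ahx-Ub-VS (0.5 µM final) for 1 h, with labelled DUBs NeutrAvidin-enriched and run by diaPASEF LC-MS/MS.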

USP22 = target: T2, USP22 (UniProt Q9UPT9)
T2 sequence (whole entry): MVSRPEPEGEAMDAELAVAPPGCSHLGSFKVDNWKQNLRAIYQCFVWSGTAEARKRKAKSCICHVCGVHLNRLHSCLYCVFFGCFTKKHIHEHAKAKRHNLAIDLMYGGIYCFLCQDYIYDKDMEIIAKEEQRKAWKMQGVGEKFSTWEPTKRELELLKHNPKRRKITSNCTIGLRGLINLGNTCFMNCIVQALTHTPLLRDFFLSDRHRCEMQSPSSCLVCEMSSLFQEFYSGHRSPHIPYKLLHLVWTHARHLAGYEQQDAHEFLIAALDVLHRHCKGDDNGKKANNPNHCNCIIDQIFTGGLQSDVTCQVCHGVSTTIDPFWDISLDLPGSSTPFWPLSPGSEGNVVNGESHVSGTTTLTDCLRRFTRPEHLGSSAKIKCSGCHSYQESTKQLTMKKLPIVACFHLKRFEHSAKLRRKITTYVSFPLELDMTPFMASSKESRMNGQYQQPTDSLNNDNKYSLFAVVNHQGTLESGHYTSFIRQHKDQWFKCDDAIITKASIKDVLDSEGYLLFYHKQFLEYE
Procedure, shortened: as §1

USP24 = USP24 (UniProt Q9UPU5)
USP24, sequence (Q9UPU5 whole entry): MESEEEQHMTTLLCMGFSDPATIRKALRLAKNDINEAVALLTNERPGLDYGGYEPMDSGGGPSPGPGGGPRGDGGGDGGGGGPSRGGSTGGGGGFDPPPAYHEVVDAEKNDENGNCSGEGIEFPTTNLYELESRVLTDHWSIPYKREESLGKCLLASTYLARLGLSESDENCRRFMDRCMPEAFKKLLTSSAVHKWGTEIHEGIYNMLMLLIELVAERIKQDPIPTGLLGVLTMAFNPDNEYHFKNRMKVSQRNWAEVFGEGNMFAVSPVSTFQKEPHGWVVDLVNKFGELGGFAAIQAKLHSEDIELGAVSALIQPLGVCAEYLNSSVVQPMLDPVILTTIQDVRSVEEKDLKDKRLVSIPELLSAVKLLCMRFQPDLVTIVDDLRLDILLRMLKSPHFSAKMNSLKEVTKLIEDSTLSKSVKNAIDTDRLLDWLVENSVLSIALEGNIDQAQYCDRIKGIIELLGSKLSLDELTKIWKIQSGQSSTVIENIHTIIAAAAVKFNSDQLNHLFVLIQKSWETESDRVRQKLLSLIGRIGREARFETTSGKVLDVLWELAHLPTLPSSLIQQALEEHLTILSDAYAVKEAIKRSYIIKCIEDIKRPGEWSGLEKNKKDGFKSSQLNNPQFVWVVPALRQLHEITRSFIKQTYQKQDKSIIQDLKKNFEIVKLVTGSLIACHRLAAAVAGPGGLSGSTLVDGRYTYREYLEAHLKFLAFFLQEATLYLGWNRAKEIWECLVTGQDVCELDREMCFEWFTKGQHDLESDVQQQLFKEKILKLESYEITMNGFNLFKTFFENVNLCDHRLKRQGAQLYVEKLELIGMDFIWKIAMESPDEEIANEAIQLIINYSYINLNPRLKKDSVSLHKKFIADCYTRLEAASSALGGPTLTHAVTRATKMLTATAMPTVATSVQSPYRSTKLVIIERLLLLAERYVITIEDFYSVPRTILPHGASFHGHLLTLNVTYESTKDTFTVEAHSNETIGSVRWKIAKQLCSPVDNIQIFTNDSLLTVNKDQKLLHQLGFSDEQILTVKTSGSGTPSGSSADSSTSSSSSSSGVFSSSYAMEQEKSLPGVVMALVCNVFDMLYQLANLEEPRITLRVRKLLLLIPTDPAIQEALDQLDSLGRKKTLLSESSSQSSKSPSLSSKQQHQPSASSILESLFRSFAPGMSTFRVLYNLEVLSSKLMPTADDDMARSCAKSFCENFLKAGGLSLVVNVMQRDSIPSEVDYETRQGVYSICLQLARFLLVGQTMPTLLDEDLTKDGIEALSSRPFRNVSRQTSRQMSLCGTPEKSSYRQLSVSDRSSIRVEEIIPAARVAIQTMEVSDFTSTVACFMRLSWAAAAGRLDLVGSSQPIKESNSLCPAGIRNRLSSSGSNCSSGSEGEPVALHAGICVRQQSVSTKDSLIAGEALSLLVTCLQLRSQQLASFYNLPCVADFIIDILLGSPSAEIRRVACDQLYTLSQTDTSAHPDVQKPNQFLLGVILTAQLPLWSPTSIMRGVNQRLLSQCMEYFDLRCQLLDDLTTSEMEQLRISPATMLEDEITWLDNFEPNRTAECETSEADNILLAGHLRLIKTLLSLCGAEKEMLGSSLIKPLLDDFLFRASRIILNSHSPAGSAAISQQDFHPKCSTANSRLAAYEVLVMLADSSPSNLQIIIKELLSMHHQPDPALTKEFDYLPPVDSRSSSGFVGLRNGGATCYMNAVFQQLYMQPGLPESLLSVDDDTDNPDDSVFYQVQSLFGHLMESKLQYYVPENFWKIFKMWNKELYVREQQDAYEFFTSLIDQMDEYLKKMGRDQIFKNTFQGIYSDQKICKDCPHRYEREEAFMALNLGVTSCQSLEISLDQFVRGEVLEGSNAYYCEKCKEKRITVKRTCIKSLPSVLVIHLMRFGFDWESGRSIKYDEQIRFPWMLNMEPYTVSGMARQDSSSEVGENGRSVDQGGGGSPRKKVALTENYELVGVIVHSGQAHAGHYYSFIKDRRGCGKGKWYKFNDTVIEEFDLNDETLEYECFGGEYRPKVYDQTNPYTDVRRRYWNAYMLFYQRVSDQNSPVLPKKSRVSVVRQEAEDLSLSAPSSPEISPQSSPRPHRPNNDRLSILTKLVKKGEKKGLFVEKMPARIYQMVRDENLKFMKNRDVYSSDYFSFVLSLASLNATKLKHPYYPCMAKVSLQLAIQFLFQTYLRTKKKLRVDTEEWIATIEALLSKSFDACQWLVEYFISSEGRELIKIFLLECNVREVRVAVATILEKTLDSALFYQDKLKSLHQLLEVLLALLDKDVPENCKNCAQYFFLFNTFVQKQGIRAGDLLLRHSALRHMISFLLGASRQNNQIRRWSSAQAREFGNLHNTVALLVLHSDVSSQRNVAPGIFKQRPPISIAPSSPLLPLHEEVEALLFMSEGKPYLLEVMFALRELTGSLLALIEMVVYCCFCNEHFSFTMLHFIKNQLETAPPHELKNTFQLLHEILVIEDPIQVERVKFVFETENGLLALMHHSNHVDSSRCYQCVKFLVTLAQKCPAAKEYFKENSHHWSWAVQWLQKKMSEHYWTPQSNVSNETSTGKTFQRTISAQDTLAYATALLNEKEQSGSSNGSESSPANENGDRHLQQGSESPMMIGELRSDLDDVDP
Procedure, shortened: as §1

USP25 = target: T3, USP25 (UniProt Q9UHP3)
T3 sequence (whole entry): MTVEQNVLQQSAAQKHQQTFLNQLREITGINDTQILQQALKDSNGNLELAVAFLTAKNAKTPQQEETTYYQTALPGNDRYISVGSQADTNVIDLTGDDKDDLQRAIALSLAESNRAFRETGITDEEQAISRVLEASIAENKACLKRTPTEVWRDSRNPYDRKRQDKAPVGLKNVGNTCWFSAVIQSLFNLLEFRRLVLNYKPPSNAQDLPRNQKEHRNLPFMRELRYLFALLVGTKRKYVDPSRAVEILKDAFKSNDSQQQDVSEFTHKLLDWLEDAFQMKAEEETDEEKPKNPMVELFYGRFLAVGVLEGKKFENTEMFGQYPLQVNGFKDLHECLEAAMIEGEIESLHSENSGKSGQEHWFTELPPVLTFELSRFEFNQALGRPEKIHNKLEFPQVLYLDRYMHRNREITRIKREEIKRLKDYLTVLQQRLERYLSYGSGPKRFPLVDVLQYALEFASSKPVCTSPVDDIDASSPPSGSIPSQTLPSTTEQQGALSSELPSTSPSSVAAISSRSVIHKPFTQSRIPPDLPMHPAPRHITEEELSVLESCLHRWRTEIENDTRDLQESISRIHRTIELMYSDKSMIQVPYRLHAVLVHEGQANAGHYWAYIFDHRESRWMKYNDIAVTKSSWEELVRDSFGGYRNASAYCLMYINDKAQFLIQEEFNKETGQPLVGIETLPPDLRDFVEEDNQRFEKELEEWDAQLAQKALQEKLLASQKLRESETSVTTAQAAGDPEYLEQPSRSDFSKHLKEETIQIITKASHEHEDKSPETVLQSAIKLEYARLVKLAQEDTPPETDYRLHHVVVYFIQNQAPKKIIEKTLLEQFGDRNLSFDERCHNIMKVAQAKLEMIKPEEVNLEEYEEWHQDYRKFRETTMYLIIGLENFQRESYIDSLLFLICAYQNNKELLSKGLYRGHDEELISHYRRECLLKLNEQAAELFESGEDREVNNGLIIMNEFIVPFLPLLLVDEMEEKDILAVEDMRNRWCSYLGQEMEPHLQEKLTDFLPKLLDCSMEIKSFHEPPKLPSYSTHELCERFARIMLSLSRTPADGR
Procedure, shortened: as §1

USP28 = target: T4, USP28 (UniProt Q96RU2)
T4 sequence (whole entry): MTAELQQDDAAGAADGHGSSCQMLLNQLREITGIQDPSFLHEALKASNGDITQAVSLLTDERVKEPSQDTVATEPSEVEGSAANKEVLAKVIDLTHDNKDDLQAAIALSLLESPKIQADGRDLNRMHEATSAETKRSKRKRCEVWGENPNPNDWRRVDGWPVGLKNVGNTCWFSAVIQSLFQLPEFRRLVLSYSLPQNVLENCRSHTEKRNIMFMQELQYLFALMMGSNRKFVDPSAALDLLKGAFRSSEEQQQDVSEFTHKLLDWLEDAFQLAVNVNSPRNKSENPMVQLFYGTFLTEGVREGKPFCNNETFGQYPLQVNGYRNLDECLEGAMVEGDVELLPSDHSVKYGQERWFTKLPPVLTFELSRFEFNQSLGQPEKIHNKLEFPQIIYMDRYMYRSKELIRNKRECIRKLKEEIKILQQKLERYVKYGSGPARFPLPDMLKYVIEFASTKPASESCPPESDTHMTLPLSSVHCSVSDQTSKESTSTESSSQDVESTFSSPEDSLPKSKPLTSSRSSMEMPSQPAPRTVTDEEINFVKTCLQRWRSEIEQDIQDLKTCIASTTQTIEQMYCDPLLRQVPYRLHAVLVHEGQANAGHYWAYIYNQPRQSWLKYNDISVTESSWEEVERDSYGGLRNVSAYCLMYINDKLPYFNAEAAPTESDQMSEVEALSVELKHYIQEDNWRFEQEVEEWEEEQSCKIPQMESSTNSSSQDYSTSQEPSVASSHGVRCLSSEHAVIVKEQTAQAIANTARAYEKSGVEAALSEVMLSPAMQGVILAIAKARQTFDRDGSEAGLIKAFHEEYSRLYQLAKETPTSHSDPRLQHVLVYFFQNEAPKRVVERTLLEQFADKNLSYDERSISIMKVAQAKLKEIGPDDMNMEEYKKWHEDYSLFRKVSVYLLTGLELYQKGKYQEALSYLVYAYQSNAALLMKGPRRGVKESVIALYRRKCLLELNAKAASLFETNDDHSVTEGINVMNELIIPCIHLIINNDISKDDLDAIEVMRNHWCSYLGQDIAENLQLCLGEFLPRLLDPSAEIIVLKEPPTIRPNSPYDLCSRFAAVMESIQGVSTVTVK
Procedure, shortened: as §1

Measured: log2 ratio of Biotin-Ahx-Ub-VS probe labelling

O=C(CCl)N1CCOC2(CCC2)CC1
inactive: USP19 -0.704 | USP22 -0.382 | USP24 -0.23 | USP25 -0.448 | USP28 -0.346
